High-throughput results from PubChem BioAssay.
The list is not random: actives were taken first. Their share in the collection is about 9.4%.
ELG1 repair inh: blocks ELG1-dependent DNA repair in HEK293T cells. HEK293T ELG1-luciferase reporter, luminescence, 16 h; DNA damage induced by 5-fluorouridine. Potency, µM (doses to about 46.1 µM), for the others: at the highest dose activity change, negative = inhibition, actives largely listed as inhibitors. 330,000 tested, 2.3% active. AID 504467; further: on the % scale 0 is the no-effect control and ±100 the full control effect; nearly all actives have a fitted effect of over 55% in size
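5-Fluorouridine DNA damage + compound/DMSO, 2,000 cells/well, 16 h, 37 °C/5% CO2. ONE-Glo, 30 min RT, luminescence. Readout = decrease in reporter signal.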
Rab9 promoter act: activates the Rab9 promoter; Potency, µM (top dose mostly 9.22 µM), inactives show at the top dose activation, negative = inhibition, hits mostly activators; 320,000 tested, 2.8% active; AID 485297; Huh7 Rab9 promoter-luciferase reporter, luminescence, 24 h; further: % of control where 0% means no effect; nearly all actives have a fitted effect of over 60% in size
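Cells were plated at 1500 per well in reduced-serum medium with 10% FBS and left 2 h. Compound in DMSO was then added for 24 h at 37 °C. Reporter signal was read by luminescence after 10 min with luciferase detection reagent.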
ELG1 genotox: inducers of genotoxicity in HEK293T ELG1-luciferase cells. HEK293T ELG1-luciferase reporter, luminescence, 16 h. Potency, µM (titrated, usually from 46 µM), without a hit: at the highest dose activity change, positive = activation, actives largely listed as activators. 330,000 tested, 1.3% active. AID 504466; further: % of control where 0% means no effect; nearly all actives have a fitted effect of over 60% in size
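ELG1-luciferase HEK293T cells, 2,000/well; compound pinned in; 16 hr, 37 °C, 5% CO2; ONE-Glo, 30 min RT; luminescence on CCD imager.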
NPC1 prom act: activates the NPC1 promoter; Huh7 NPC1 promoter luciferase reporter, 24 h; Potency, µM (titrated, usually from 9.22 µM), for the others: at the highest dose activation, actives largely listed as activators; 320,000 tested, 2.4% active; AID 485313; further: % of control where 0% means no effect; nearly all actives have a fitted effect of over 60% in size
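Luciferase expression driven by the NPC1 promoter was measured in stably transfected Huh7 cells after a 24 h compound incubation, using a luciferase reagent and a luminescence read.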
FLuc modulator: counter-screen for miR-21 project: firefly luciferase inhibitors or activators | purified FLuc, Km substrates, luminescence inhibition | Potency, µM (top dose mostly 57.5 µM), inactives show at the top dose activity change, negative = inhibition, hits mostly inhibitors | 360,000 tested, 6.9% active | AID 588342;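 further: plate controls were vehicle for no effect and reference inhibitor for full effect; nearly all actives have a fitted effect of over 55% in size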
Target sequence (P08659 whole entry, looked up): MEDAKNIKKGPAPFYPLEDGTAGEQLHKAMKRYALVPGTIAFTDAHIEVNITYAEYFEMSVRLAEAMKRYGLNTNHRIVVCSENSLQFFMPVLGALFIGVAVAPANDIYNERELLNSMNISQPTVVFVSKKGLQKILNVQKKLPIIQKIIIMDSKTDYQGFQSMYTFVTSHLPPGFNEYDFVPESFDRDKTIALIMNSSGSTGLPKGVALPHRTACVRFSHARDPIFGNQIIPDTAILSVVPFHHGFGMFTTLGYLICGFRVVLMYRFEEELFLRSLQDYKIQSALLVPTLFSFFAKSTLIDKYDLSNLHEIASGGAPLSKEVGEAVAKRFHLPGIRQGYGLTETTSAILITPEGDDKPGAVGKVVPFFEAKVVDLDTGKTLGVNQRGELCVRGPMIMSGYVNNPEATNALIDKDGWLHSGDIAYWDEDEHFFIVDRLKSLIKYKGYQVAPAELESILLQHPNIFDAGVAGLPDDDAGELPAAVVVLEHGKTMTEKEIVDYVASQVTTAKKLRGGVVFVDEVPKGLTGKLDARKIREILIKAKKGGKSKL
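Purified P. pyralis luciferase, 10 nM final, with Km-level 10 uM D-luciferin and 10 uM ATP in 50 mM Tris acetate pH 7.5, 10 mM Mg acetate, 0.01% Tween-20, 0.05% BSA; 6-point qHTS titration about 60 µM downward; luminescence read.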
SMN2 splice up: enhancers of SMN2 splice variant expression; HEK293 SMN2-luciferase splicing reporter, luminescence, 30-36 h; Potency, µM (titrated, usually from 46.1 µM), for inactives: top-dose activity change, positive = activation, actives largely listed as activators; 210,000 tested, 2.8% active; further: % of control where 0% means no effect; nearly all actives have a fitted effect of over 55% in size
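qHTS luciferase splicing reporter: luminescence rises when SMN2 exon 7 is included in transfected HEK293 cells. Compound exposure lasted 30-36 h at 37C, with 4.5 mM final sodium butyrate as control, followed by a ONE-Glo read.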
The depositor's hits bear a star; ? = inconclusive; . = no result shown; [ ] = another dose, or the depositor's remark. The call rests on the fitted dose curve; in most records, active means well fitted curve in the direction sought with a large enough effect; inconclusive means small, poorly fitted or top-dose-only effect, or another doubt; inactive means no such curve, though single readings can be large; an effect the other way counts as inactive or inconclusive. Potency means the concentration at half of the fitted maximal effect.

SMILES | ELG1 repair inh | Rab9 promoter act | ELG1 genotox | NPC1 prom act | FLuc modulator | SMN2 splice up
COc1ccc2nc(C)cc(N/N=C/c3cccc(OC)c3O)c2c1 | 2% | 0% | 5% | -4% | 17µM* | .
CCCc1cc(=O)[nH]c(SCC(=O)Nc2ccc(C)cc2)n1 | -6% | -1% | 2% | -1% | -9% | 8%
COc1cccc(NC(=O)C(C)(C)C)c1 | -3% | 0% | 4% | -3% | 5% | .
O=C(c1cc2c(s1)-c1ccccc1S(=O)(=O)C2)N1CCN(Cc2ccccc2)CC1 | 13µM* | -12% | -18% | -5% | ? | -61%
Cc1cc(C)cc(NC(=O)C2CCN(S(=O)(=O)c3cccc(-c4noc(C)n4)c3)CC2)c1 | . | . | . | . | -13% | .
COc1cc(/C=C2\C(=N)N3N=C(S(C)(=O)=O)SC3=NC2=O)ccc1OC(=O)c1ccco1 | -1% | 2% | -1% | 0% | 19µM* | .
CCCCN(CC)C(=O)CSc1nc2n[nH]c(C)c2c(=N)n1-c1ccc(CC)cc1 | . | . | . | . | -14% | .
Cc1ccc(NC(=O)C2CCCN(S(=O)(=O)c3cccc4cccnc34)C2)cc1Cl (centres undefined) | . | . | . | . | -8% | -19%
CCOc1cc(/C=C2\C(=O)ON=C2c2ccccc2)cc(Br)c1O | ? | -7% | ? | -12% | 9.5µM* | .
N#Cc1ccc(/C=N/NC(=O)c2ccccc2F)cc1 | ? | 10% | ? | 23% | ? | ?
Cn1ccs/c1=N\C(=O)Nc1cccc(C(F)(F)F)c1 | ? | 28% | 4% | ? | 24µM* | .
Cc1ccc2nc(-c3cccc(SC4CCCCC4)c3)c(NCc3ccccc3)n2c1 | 26µM* | . | -9% | . | . | .
CC(C)(C)C(=O)Nc1nnc(CCc2ccccc2)s1 | ? | 5.6µM* | ? | 4µM* | 12µM* | .
COc1ccc(C)cc1NC(=O)c1cc(S(=O)(=O)N2CCCCC2)c[nH]1 | . | . | . | . | 2% | .
CCCCn1c2ccccc2c2nnc(SCC(=O)Nc3ccc(NC(C)=O)cc3)nc21 | . | . | . | . | -7% | 1%
Cc1ccc(C)c(N2C(=O)N(C)c3ccccc3S2(=O)=O)c1 | . | . | . | . | 3% | .
COC(=O)c1ccc(C(=O)OC)c(NC(=O)COC(=O)c2ccc(OC)c(OC)c2OC)c1 | 5.8µM* | -6% | 1% | -2% | 1% | 13%
CCOc1ccc2nc(NC(=O)NC3CCCCC3)sc2c1 | ? | ? | ? | ? | ? | 19%
O=C(Nc1ccc([N+](=O)[O-])cc1)C(=O)Nc1cccc(C(=O)O)c1 | ? | ? | ? | ? | 0.019µM* | .
COC(=O)CSc1ncccc1-c1nc2ccccc2[nH]1 | ? | -1% | ? | 15% | 13µM* | 11%
CCCCc1nn2c(=O)cc(COC(=O)C(C)Oc3ccccc3)nc2s1 (centres undefined) | . | . | . | . | -1% | .
CC1CCCN(C(=O)CNC(=O)c2cccs2)C1 (centres undefined) | ? | ? | 22% | 4µM* | ? | .
O=C(Nc1ccc2oc(-c3cccnc3)nc2c1)c1ccc2c(c1)OCCO2 | ? | 29% | ? | 11% | 2.4µM* | .
COc1ccc(C(=O)CN2C(=O)c3ccccc3S2(=O)=O)cc1 | ? | ? | -9% | -32% | 13µM* | .
CC1(C)CC(=O)C/C(=N/Nc2nc3ccccc3s2)C1 | ? | -1% | 17% | -1% | ? | -3%
SMILES | ELG1 repair inh | Rab9 promoter act | ELG1 genotox | NPC1 prom act | FLuc modulator | SMN2 splice up
COc1ccc(N/N=C(\C#N)C(=N)SCc2ccccc2)cc1 | ? | -8% | -12% | -4% | 27µM* | -5%
Cc1ccc(C(=O)Nc2ccc3oc(-c4ccc(C(C)(C)C)cc4)nc3c2)cc1 | . | . | . | . | ? | 0%
C=CCn1c2ccccc2c(=O)c2cc(C#Cc3ccsc3)ccc21 | 20% | 21% | 10% | 16% | 0.67µM* | .
CC(=O)NCCC(=O)N1CCCC(CNC(=O)c2ccc(-c3ccccc3)cc2)C1 (centres undefined) | ? | 11% | 9% | -4% | 15µM* | -3%
Clc1cccc(-c2nnc(-c3ccno3)o2)c1 | 10% | 0% | 5% | -1% | -5% | .
Cc1c(C)c2ccc(OCC(=O)Nc3ccccn3)cc2oc1=O | ? | 3.5µM* | 0.46µM* | 0.89µM* | 0.34µM* | .
COc1cccc(N2CC(NC(=O)COc3ccc4ccccc4c3)CC2=O)c1 (centres undefined) | . | . | . | . | 1% | .
Cc1cc(C)nc(S/C=C/C(=O)c2ccccc2F)n1 | ? | -11% | ? | -9% | 1.5µM* | .
CCCOC(=O)c1ccc(Oc2cn[nH]c2-c2ccc(OCC(=O)NN)cc2O)cc1 | 18µM* | 1% | -7% | -5% | 6% | .
CCC(=O)Nc1cccc(-c2cn3cccc(C)c3n2)c1 | ? | ? | 12% | ? | 7.6µM* | .
COC(=O)CCCC(=O)O | . | . | . | . | . | -2%[9.22 µM]
CCOC(=O)c1ccccc1NC(=O)c1cnc(N2CCOCC2)c2ccccc12 | . | . | . | . | 0% | .
O=C(N/N=C\c1ccc2c(c1)OCO2)c1cncc(Br)c1 | 13% | 15% | -14% | 12% | ? | .
CN(C(=O)c1cccc(COc2ccc(Cl)cc2Cl)c1)c1ccccc1 | ? | 1µM* | 2.1µM* | 0.63µM* | 12µM* | 3.2µM*
CN(C)c1ccc(/C=N/NC(=O)COc2ccccc2)cc1 | ? | 20% | 7% | 9% | 19µM* | 15%
COc1cc(/C=C2\SC(=O)NC2=O)ccc1Oc1cnccn1 | 15% | 4% | 15% | -1% | -19% | .
Nc1c(C(=O)Nc2ccccc2)sc2nc(-c3cccnc3)ccc12 | ? | 23% | 3% | ? | ? | .
Cc1cc(C(=O)CSc2n[nH]c(N)n2)c(C)n1-c1ccc2c(c1)OCO2 | 13% | 2% | 2% | 8% | ? | -1%[1.84 µM]
N#C/C(=N\Nc1ccccc1F)C(=N)N1CCCCC1 | ? | 1.6µM* | 21µM* | 3.2µM* | 12µM* | 11µM*
Cc1c(C(=O)Oc2ccc(Br)cc2)sc2ncn(Cc3ccccc3F)c(=O)c12 | . | . | . | . | -1% | .
CC1CCN(S(=O)(=O)c2ccc(C(=O)Nc3ccccn3)cc2)CC1 | ? | 22% | 21µM* | ? | ? | .
